High-throughput results from PubChem.
The list is not random: actives were taken first. Their share in the collection is about 6%.
D3 ag – D3 dopamine receptor (human) agonism; P35462; D3R DiscoveRx beta-arrestin cells, luminescence, 90 min; max activation, %; 0.58% of 410,000 active; AID 652048; in the data active = max activation above about 30%; note: 0% is about no effect
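Agonist mode: compounds and dopamine controls were applied to plated cells for 90 min at 37 degrees C after an overnight attachment at 1500 cells/well. Luminescent read-out followed 30 - 60 minutes at room temperature with DiscoveRx detection reagent.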
Chronic BCR inh – chronic active BCR signaling inhibition; ABC-DLBCL IkBa-CBG/CBR reporter, luminescence ratio, 4 h; Potency, µM (highest dose often 46.1 µM), without a hit: top-dose activity change, negative = inhibition, most hits filed as inhibitors; 0.05% of 340,000 active; active = well fitted inhibition curve with a large enough effect in the signal ratio, with a control signal flat, not every such curve was filed as active; inconclusive = small, poorly fitted or top-dose-only effect, or effect the other way, or a change in a side signal; the % refers to the signal ratio;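 note: potency is the fitted concentration of half-maximal effect; plate controls were basal doxycycline-induced cells for no effect and cells given 10 µM MG132 for full effect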
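TMD8 ABC-DLBCL cells carrying doxycycline-inducible green luciferase fused to IkappaBalpha plus unfused red luciferase were exposed to compounds (up to 46 uM) for 4 hrs at 37C. Activity came from the overlap-corrected green/red luminescence ratio.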
D1 antag – antagonists of human D1 dopamine receptor | HEK293 TREx D1 cells, calcium flux, dopamine EC80; active compounds read low | P21728 | 3.2% of 360,000 active | activity change, negative = inhibition, % at 10 µM; in the data active = activity change below about -30%; note: % is set by controls: 0 for no effect and ±100 for the full control effect
Target sequence (P21728 whole entry, looked up): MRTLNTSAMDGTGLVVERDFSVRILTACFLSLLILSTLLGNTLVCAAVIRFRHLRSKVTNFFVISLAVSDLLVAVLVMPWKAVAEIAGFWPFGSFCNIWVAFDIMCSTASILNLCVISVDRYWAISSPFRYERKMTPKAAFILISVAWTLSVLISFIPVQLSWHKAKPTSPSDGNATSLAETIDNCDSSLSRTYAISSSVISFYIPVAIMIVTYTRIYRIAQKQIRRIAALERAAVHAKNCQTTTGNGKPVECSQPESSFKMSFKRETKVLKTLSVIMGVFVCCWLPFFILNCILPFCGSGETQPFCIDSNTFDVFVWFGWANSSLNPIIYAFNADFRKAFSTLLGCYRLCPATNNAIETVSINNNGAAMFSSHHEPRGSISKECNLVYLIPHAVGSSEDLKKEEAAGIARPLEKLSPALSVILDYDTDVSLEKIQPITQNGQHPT
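Antagonism measured as reduced calcium response to an EC80 dopamine addition following 180 s compound pre-read; cells were inducible HEK293 Trex D1 plated overnight at 30 C, read kinetically at 1 cycle/sec.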
D1 PAM – enhances dopamine response at the human D1 receptor | HEK293 TREx D1 cells, calcium flux, dopamine EC20 potentiation | potentiation, % at 10 µM | 0.036% of 360,000 active; in the data active = potentiation above about 30%; note: 0% is about no effect
D1 ag – activates the human D1 dopamine receptor; HEK293 T-REx D1 cells, calcium flux, agonist mode; activation, % at 2 µM; 1% of 360,000 active; AID 504660; in the data active = activation above about 30%; note: 0% is about no effect
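Tetracycline-induced HEK293 TREx D1 cells, force-coupled to calcium signalling, were dye-loaded with a no-wash calcium kit. Compound was pin-added after a 10 s baseline. Fluorescence was read kinetically at 1 cycle/s for 180 s, with calcium rises flagged as agonism.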
DRD3 antagonist – D3 dopamine receptor (human) antagonism; P35462; D3R cells, DiscoveRx beta-arrestin luminescence, antagonist mode; active compounds read low; max response, negative = inhibition, %; 2.5% of 360,000 active; AID 652054; in the data active = max response below about -50%; inconclusive = no clear call, values can overlap the other calls; note: % is set by controls: 0 for no effect and ±100 for the full control effect
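Cells expressing the human receptor were seeded at 1500 cells/well, incubated overnight at 37 degrees C in 5% CO2, then exposed to library compounds with dopamine controls for 90 minutes at 37 degrees C before luminescent detection.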
* marks the source's active call; other numbers are inactive results; ? = inconclusive; . = no result shown; ! = not confirmed by another sample.

SMILES	D3 ag	Chronic BCR inh	D1 antag	D1 PAM	D1 ag	DRD3 antagonist
CN(C)c1ccc(-c2ccnc3c2CC(C)(C(=O)NCc2ccccc2)O3)cc1 (configuration not stated)	-8	.	.	.	.	-27
COC(=O)N/N=C(\C)c1ccccc1Br	8	16%	-31*	-1	-2	-7
CCN(CC)CCCNC(=O)c1nn(C)c2c1CS(=O)(=O)c1ccccc1-2	-10	.	-4	0	0	.
CC(C)N(C(=O)[C@H]1C[C@H](CC(=O)NCC23CC4CC(CC(C4)C2)C3)C(=O)N2CCc3c([nH]c4ccc(Cl)cc34)[C@]12C)C(C)C	37*	?	.	.	.	4
O=C(N1CCOCC1)N1CCN(c2nc(-c3ccc(F)cc3)cs2)CC1	-1	2%	-16	3	1	-22
Cc1cc(NC(=O)c2c(F)cccc2Cl)n(-c2nc3ccccc3[nH]2)n1	-8	?	.	1	1	29
CCCS(=O)(=O)N1CCN(CC2CC3C=CC2C3)CC1 (configuration not stated)	-6	1%	0	-2	1	-21
Cc1c(OC(C)C(=O)NCCCN2CCCC2=O)ccc2c3c(c(=O)oc12)CCCC3 (configuration not stated)	-15	1%	4	-2	33*	12
C#CCC(Cc1cnc2nc(N)nc(N)c2n1)c1ccc(C(=O)N[C@@H](CCC(=O)O)C(=O)O)cc1 (some centres not stated)	7	.	.	.	.	.
c1ccc(C(O[C@H]2CCCN(CCc3ccc4c(c3)OCO4)C2)c2ccccc2)cc1	-25	.	.	.	.	.
COc1ccccc1C(=O)N1CCC(c2c[nH]c3ccccc23)(c2c[nH]c3ccccc23)CC1	8	.	12	-3	1	.
CCN(CC)c1ncnc2c1ncn2[C@H]1CN(Cc2ccc(OC)cc2)C[C@@H](CO)O1	-12	.	.	.	.	?
CC(OC(=O)c1oc2ccccc2c1COc1ccccc1)C(N)=O (configuration not stated)	-5	-5%	-8	2	3	28
CN(C)CCNc1ncnc2c1cnn2-c1cccc(Cl)c1	-17	?	0	-2	37*	.
CCN(CC)CCNc1ccc(CO)c2oc3cc(Cl)ccc3c(=O)c12	-5	.	.	.	.	-56*
CNc1ccc(-c2cccc(CO)c2)cn1	-6	.	.	.	.	-1
COc1cc(C(=O)n2nc(C)c(Sc3ccc(Cl)cc3)c2C)cc(OC)c1OC	5	.	-6	-3	10	.
COc1ccc2c(C)cc(C)nc2n1	0	?	-33*	0	0	3
O=C(Cc1ccc(NC(=O)N2CCCCc3ccccc32)cc1)NCc1cccc(Br)c1	3	.	-12	-6	1	.
CN(C)S(=O)(=O)Oc1ccsc1C(=O)Nc1ccc(Br)cc1	-1	12%	-1	-6	2	-1
CN(C)C(=S)Oc1ccccc1C1SCCS1	-2	.	.	.	.	1
Cc1ccc(-n2c(SCC(=O)N3CCOCC3)nnc2-c2ccncc2)cc1	7	-1%	4	-5	2	-76*
CCOc1nc(NC(=O)NS(=O)(=O)Oc2ccccc2)nc(-c2ccccc2)n1	2	.	5	-3	0	.
CC(=NN1CC(=O)NC1=O)c1ccc([N+](=O)[O-])o1	7	.	.	.	.	6
O=C1CC(c2ccsc2)Sc2ccccc2N1 (configuration not stated)	6	-22%	-32*	1	5	-12
SMILES	D3 ag	Chronic BCR inh	D1 antag	D1 PAM	D1 ag	DRD3 antagonist
CCc1nc(CN2CCCC(C(=O)c3ccc4c5c(cccc35)CC4)C2)c(C)[nH]1 (configuration not stated)	-20	?	-26	-8	7	-51*
O=C(/C=C/c1ccccc1)NC(N1CCOCC1)C(Cl)(Cl)Cl (configuration not stated)	5	?	-34*	-3	0	10
CC1Oc2ccccc2N(CC(=O)NCCN2CCOCC2)C1=O (configuration not stated)	4	3%	-67*	-11	3	-3
COc1ccccc1CN1CCC(CNS(=O)(=O)c2cc(-c3cc(C)no3)ccc2C)CC1	-3	?	-10	-7	40*	-17
CC12CCC(C(=O)N(CC(=O)O)C1=O)C2(C)C (configuration not stated)	1	7%	-52*	5	0	3
Cc1cc(C=O)c(C)n1-c1ccc(N2CCCCC2)c([N+](=O)[O-])c1	6	?	-22	1	7	5
S=C(NCc1ccco1)N1CCN(c2ccccc2Cl)CC1	-14	-3%	-33*	-9	3	0
Cc1n(N)c2ccccc2[n+]1CC(=O)c1ccccc1	-11	8%	-4	-2	2	-82*
Cc1cccc(CCNC(=O)CCc2c(C)nc3c4c(C)cc(C)nc4nn3c2C)c1	-10	.	8	2	-2	.
CC(=O)Nc1ccc(/C=C/c2nc3ccccc3o2)cc1	-11	-20%	-9	-5	4	-19
COCCn1c(SCC(=O)c2c(N)n(C3CC3)c(=O)[nH]c2=O)nc2ccccc21	0	0%	-41*	-4	1	-1
COc1ccccc1NC(=O)c1nnn(Cc2ccccc2)c1NC(C)=O	-6	0%	-48*	1	3	-70*
CCOC(=O)c1[nH]c(C)c(CCC(=O)NC(C)c2ccccc2)c1C (configuration not stated)	-6	.	-6	-5	1	.
Cc1cc(C)cc(OC(=O)c2cc(-c3ccc(Cl)cc3)on2)c1	1	.	-10	1	3	.
Cn1ncc(Cl)c1C(=O)N/N=C/c1cccc(OC2CSC2)c1	10	-19%	-45*	-4	11	-2
O=C(CC(=O)Nc1ccccc1F)Nc1ccc2nc3n(c(=O)c2c1)CCCCC3	6	.	11	-3	5	.
CCN1CCN(CC(=O)Nc2nc3ccc(OC)cc3s2)CC1	-1	3%	-8	0	2	-66*
CC(=O)c1c(C)[nH]c(C(=O)OCc2nnc(-c3ccccc3)o2)c1C	0	?	-32*	-4	7	41
Cc1ccc(C(=O)C2CCN(CC(=O)N3CCN(c4ccc(F)cc4)CC3)CC2)cc1	-29	-3%	-31*	-4	5	?
CCOc1ccc(C(=O)NC(Cc2ccccc2)C(=O)OC)cc1 (configuration not stated)	-1	-1%	-32*	-3	-2	-8
